From PubChem
SMARCA2 activ: SMARCA2 (BRM) function activators, primary screen, cell-based, luminescence, high throughput; activation, % at 9.1 µM; MG213 cells, MMTV-luciferase reporter, dexamethasone, overnight; actives 1% (n = 370,000); in the data active means activation above about 7.8%;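 further: 0% = vehicle wells and 100% = reference activator wells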
MsrA inhibitor: bovine MsrA enzyme inhibitors, primary screen, biochemical, absorbance, HTS; inhibition, % at 15.5 µM; Methionine sulfoxide reductase A (Bos taurus); purified bovine MsrA, absorbance read-out; actives 0.75% (n = 360,000); in the data active means inhibition above about 4.5%;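 further: 0% = vehicle wells with enzyme and 100% = reference inhibitor wells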
proKLK7 act: proKLK7 zymogen activators, primary screen, biochemical, fluorescence intensity; actives 0.9% (n = 370,000); Kallikrein-7 (Homo sapiens), P49862; activation, % at 7 µM; purified proKLK7, EDANS-DABCYL substrate fluorescence; 100% is mature enzyme control, 0% vehicle;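 active means activation above the mean of all tested compounds plus 3 SD, computed per campaign excluding outliers beyond control limits, cut at about 13% in these data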
Target sequence (P49862 whole entry, looked up): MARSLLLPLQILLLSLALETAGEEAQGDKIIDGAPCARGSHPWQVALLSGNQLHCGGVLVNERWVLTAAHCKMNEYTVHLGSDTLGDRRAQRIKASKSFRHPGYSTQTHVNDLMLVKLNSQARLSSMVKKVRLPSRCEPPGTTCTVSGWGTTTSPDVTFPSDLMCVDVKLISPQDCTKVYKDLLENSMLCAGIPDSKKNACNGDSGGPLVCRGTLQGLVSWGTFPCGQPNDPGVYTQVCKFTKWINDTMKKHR
bovine MsrA act: bovine MsrA enzyme activators, primary screen, biochemical, absorbance, HTS; purified bovine MsrA, absorbance read-out; activation, % at 10.6 µM; actives 0.3% (n = 360,000); in the data active means activation above about 7.5%;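 further: 0% = vehicle and 100% = reference activator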
SMARCA2 act conf: SMARCA2 (BRM) function activators, confirmation, cell-based, luminescence, triplicate; shares compounds with SMARCA2 activ; MG213 cells, MMTV-luciferase with dexamethasone, overnight; MG213 cells expressing E1A, Rb sequestered; DMSO wells 0%, reference activator 100%; activation, % at 9.1 µM; actives 30% (n = 3,500); AID 652260, 2013;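 active means activation above its plate's cutoff, the mean activation of tested wells plus 3 SD, cut at about 7.9% in these data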
GAL4-VP16 Luc: GAL4-VP16 luciferase reporter activation, counter-screen for SMARCA2 (BRM) activator project, cell-based, pG5luc, luminescence, high throughput; shares compounds with SMARCA2 activ; HEK293 GAL4-VP16 pG5luc reporter; scaled: DMSO wells 0%, SAHA wells 100%; activation, % at 9.1 µM; actives 41% (n = 3,500); AID 686939, 2013;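 active means activation above the solvent-only control well mean plus 3 SD, averaged across control plates, cut at about 5.2% in these data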
* hit, by the source's call; nt = no result shown. Compounds with a hit are over-represented: about 2.8% of the library has one in this group of screens.

SMILES	SMARCA2 activ	MsrA inhibitor	proKLK7 act	bovine MsrA act	SMARCA2 act conf	GAL4-VP16 Luc
Nc1nc2ccccc2cc1C(=O)NCc1cccs1	-3	0	11	nt	nt	nt
CCN1CCN(c2ccc(S(=O)(=O)N3CCOCC3)cc2NC(=O)/C=C/c2ccc([N+](=O)[O-])cc2)CC1	11*	2	0	-2	35*	2
C=CCN(CC=C)C(=S)NC(=O)c1ccc(-c2ccccc2)cc1	8.0*	-1	1	-2	-6	1
O=C(N/C(=C\c1ccco1)C(=O)N1CCCC(CO)C1)c1ccccc1 (stereo not given)	-2	0	0	-4	nt	nt
COc1cc(/C=C(\C#N)C(=O)Nc2ccccc2)ccc1OCCN1CCOCC1	8.5*	1	0	-2	5	6.0*
Clc1ccc(NN(Cc2ccncc2)c2ccc(Cl)cc2)cc1	-2	-1	-1	-3	nt	nt
CCN(CC)S(=O)(=O)c1ccc(NC(=O)c2ccccn2)cc1	9.8*	0	0	-9	6	8.5*
C[C@H]1CCCCO[C@H](CN(C)CC2CCCCC2)[C@@H](C)CN([C@@H](C)CO)C(=O)c2cc(NS(=O)(=O)c3ccccc3)ccc2O1	-3	0	0	-1	nt	nt
CC(Sc1nnc(NC2CCCCC2)s1)C(=O)Nc1ccc2c(c1)C(=O)c1ccccc1C2=O (stereo not given)	10.0*	1	0	1	3	12*
O=c1c(C(c2ccc(Cl)cc2)c2c(O)nc3n(c2=O)CCS3)c(O)nc2n1CCS2	-4	-1	0	-6	nt	nt
CCc1ccc(C(O)c2ncc(-c3ccccc3F)[nH]2)cc1 (stereo not given)	13*	1	0	2	5	5
O=C(Nc1nc(-c2cc3ccccc3oc2=O)cs1)c1ccco1	17*	2	3	-6	-1	2
Cc1cccc(OCCCn2c(=O)sc3ccccc32)c1	0	0	0	-4	nt	nt
CN1OC[C@@H]2CN(Cc3ccccc3)[C@H](c3cccc(-c4ccc(C#N)cc4)c3)C[C@@H]21	-5	0	-1	0	nt	nt
COc1ccc(/C=N/NC(=S)N[C@H]2CC3CCC2C3)cc1 (stereo not given in full)	-2	1	0	-1	nt	nt
O=C(O)c1cccc2c1C(=O)N(c1ccccc1)C2	3	0	5	0	nt	nt
CCOC(=O)c1c(C)[nH]c(C(=O)COC(=O)c2ccco2)c1C	10*	0	1	-2	7	0
O=C(COc1ccccc1)NCC1(N2CCCCC2)CCCCC1	9.6*	0	0	1	-2	0
CC1CCC(NC(=O)C(C)N2C(=O)C3CCCCC3C2=O)CC1 (stereo not given)	9.3*	0	0	-3	2	2
COCC1CCCCN1Cc1cn[nH]c1-c1ccc2cc(OC)ccc2c1 (stereo not given)	11*	0	-1	-3	3	4
COc1ccc(OC(=O)N(C)C[C@@H]2OCc3cn(nn3)CCCC(=O)N([C@@H](C)CO)C[C@H]2C)cc1	7	0	0	-2	nt	nt
COc1ccccc1NC(=O)CCCC(=O)OCC(=O)c1ccc(F)cc1	-1	-1	0	-4	nt	nt
O/N=C(/CCc1ccccc1)c1ccc2c(c1)OCCO2	12*	0	-1	-9	12*	12*
CN(C)CCOc1ncnc2c1oc1ccccc12	-1	-1	0	-1	nt	nt
CC(C)COC(=O)c1ccc2c(c1O)C(=O)c1ccccc1C2=O	8.7*	0	0	-4	4	4
SMILES	SMARCA2 activ	MsrA inhibitor	proKLK7 act	bovine MsrA act	SMARCA2 act conf	GAL4-VP16 Luc
O=C(COC(=O)c1ccc(S(=O)(=O)N2CCCC2)cc1)Nc1cccc(F)c1	10*	0	0	-3	1	0
Cc1cccc(OCCn2c(=O)sc3ccccc32)c1	9.0*	0	0	-8	11*	10.0*
COc1cccc(CSC(C(=O)O)c2ccccc2)c1 (stereo not given)	-2	0	0	0	nt	nt
O=C(NCCCNCCCNC(=O)c1ccccn1)c1ccccn1	12*	0	-1	-1	-3	1
O=[N+]([O-])c1cccc(OC[C@@H](O)CN2CCC(C(O)(c3ccccc3)c3ccccc3)CC2)c1	-3	nt	0	nt	nt	nt
Cc1ccccc1CN1CCCCC(NC(=O)c2ccc(F)c(F)c2)C1=O (stereo not given)	-4	nt	-1	nt	nt	nt
CCCCCCC(=O)NC1CCCCN(Cc2ccccc2C)C1=O (stereo not given)	-1	nt	1	nt	nt	nt
CCCc1cc(=O)c2ccc(OC/C(C)=N/O)cc2o1	8.5*	-1	4	-2	3	2
Cc1cc(C)cc(Cn2cc(CN3CC(N4CCCCC4)CS3(=O)=O)nn2)c1 (stereo not given)	8.2*	-1	0	-2	1	0
NC(=O)COC(=O)c1cccc2c1-c1ccccc1C2=O	-3	0	0	-7	nt	nt
Cc1cc(NC(=O)CN(C)CCOc2ccccc2)ccc1Br	8.4*	0	-1	-1	0	2
CCOC(=O)C1(C)CCCN(C(=O)CCc2ccccc2)C1 (stereo not given)	0	0	0	-2	nt	nt
O=c1c(C(c2ccc(F)cc2)c2c(O)nc3n(c2=O)CCS3)c(O)nc2n1CCS2	9.3*	0	0	-2	5	1
CC(C)(C)OC(=O)/C=C/[C@@H](CCCCl)Sc1ccc(C(C)(C)C)cc1	-5	nt	0	nt	nt	nt
Nc1ccc2ccc(N)cc2c1	13*	1	0	nt	0	2
CCN(CC)CCOc1nc(C)nc2c1oc1ccccc12	8.5*	0	0	0	2	1
COc1cccc(C(=O)Nc2cc(C(=O)NCCc3ccccc3)ccc2Cl)c1	2	1	0	0	nt	nt
COC(=O)C1=C(C)N(Cc2cccc(C(F)(F)F)c2)C(=NCc2ccc3c(c2)OCO3)NC1c1ccccc1C(F)(F)F (stereo not given)	3	-2	0	nt	nt	nt
COCCNC(=O)C1(C)CCN(C(=O)c2cccc(C)c2C)C1 (stereo not given)	4	0	1	-1	nt	nt
CC1(C(=O)OCC(=O)Nc2ccc(C(N)=O)cc2)CC1(Cl)Cl (stereo not given)	-3	-1	-1	-2	nt	nt
COC(=O)[C@]12C[C@H](CC(=O)N3CCSCC3)C(=O)N(CCc3ccc(OC)c(OC)c3)C1=C[C@H](COCc1ccccc1)O[C@@H]2C	-1	nt	0	nt	nt	nt
COc1cccc2c1C(=O)C=C(C)C2=O	-2	0	0	4	nt	nt
CCCCC(=O)Nc1cc(C(=O)NCCc2ccccc2)ccc1Cl	8.2*	0	0	-6	7	8.8*
CN(C)Cc1cn(CC[C@@H]2CC[C@@H](NC(=O)Nc3ccccc3F)[C@@H](CO)O2)nn1	-4	-1	0	nt	nt	nt
COc1cccc(CNC(=O)[C@H]2CCCN2C(=O)C2CCCN2C(=O)c2ccc(OC)c(F)c2)c1 (stereo not given in full)	-4	1	0	nt	nt	nt
